aSyn UTR act = Activators via SNCA 5'UTR binding, MLPCN; 300,000 tested, 7.1% active; activity score, % (tested at 7.5 µM), hits read low; AID 1814; alpha-synuclein 5'UTR reporter, activators screen; in the data active = activity score below about -60%
* hit, by the source's call. A selection follows.

SMILES | aSyn UTR act
CCN1/C(=C/c2ccc3cccc(C)c3[n+]2CC)Sc2ccccc21 | -134*
Cc1c(OCC(F)(F)F)ccnc1CS(=O)c1nc2ccccc2[nH]1 (stereo not drawn) | -99*
COc1ccc(-n2cc(-c3ccccc3)nc2SC)cc1 | -121*
CCN1CCN(Cc2ccc(NC(=O)c3cc(NC(=O)c4cc(-c5ccc(OC)cc5)n[nH]4)cc(OC)c3)cc2C(F)(F)F)CC1 | 106
O=C(/C=C/c1ccc(Cl)cc1)NCc1ccco1 | -87*
c1ccc2[nH]c(SCCN3CCOCC3)nc2c1 | -78*
Cc1ccc(/C=N/NC(=O)c2ccccn2)o1 | -74*
CC(=O)Nc1ccc(Nc2nc(-c3c(C)nc4ccccn34)cs2)cc1 | 87
Cc1ccc(NC(=O)Nc2cccs2)c(Cl)c1 | -201*
COc1ccc(C(=O)Nc2sc(C)c(-c3ccccc3)c2C#N)cc1OC | -92*
Cc1ccc(CNC(=O)/C=C/c2cccs2)cc1 | -184*
CCCCC[C@H](O)/C=C/[C@@H]1[C@@H](C/C=C\CCCC(=O)OC)[C@@H](O)C[C@H]1O | 44
Oc1[nH]c2ccccc2c1N=Nc1ccccc1 | -123*
c1c2c(cc3sc(N4CCOCC4)nc13)OCO2 | -64*
COc1ccccc1C(=O)N/N=C/c1ccc(Cl)s1 | -179*
Cc1cc(NC(=O)COc2cccc(Oc3ccccc3)c2)no1 | -122*
O=C(COc1ccc2ccccc2c1Br)Nc1cccnc1 | -210*
N=c1oc2ccccc2cc1C(=O)Nc1cccc(F)c1 | -122*
O=C(NC(=S)Nc1cccc(Cl)c1N1CCCC1)c1ccc(-c2cccc([N+](=O)[O-])c2)o1 | -63*
CC(C)c1ccc2c(c1)C(N1CCNCC1)Cc1ccc(F)cc1S2 (stereo not drawn) | 75
Cc1nc2cc(N3CCCCC3)c(NC(=O)c3ccncc3)cc2c(=O)n1Cc1ccc(Cl)cc1 | 62
COc1cccc(OCc2cc(/C=N/Nc3ccc(C(=O)O)cc3)ccc2OC)c1 | -92*
CC1=C[C@@H](C)[C@@H](c2ccc(C(F)(F)F)cc2)OC1=O | -63*
Cn1sc(NC(=O)c2ccc(Cl)cc2)nc1=O | -115*
COc1cc(SC)ccc1C(=O)Nc1ccc(Br)cn1 | 101
SMILES | aSyn UTR act
O=C(N/N=C/c1ccc(N2CCOCC2)cc1)c1ccccn1 | -103*
COc1cc(C(=O)Nc2ccc3nc(N4CCN(C)CC4)cc(C)c3c2)cc(OC)c1OC | -103*
O=C(CCl)Nc1ccc(N2CCCCCC2)cc1 | -72*
OCc1cn(-c2ccccc2)nc1-c1ccc2c(c1)OCCO2 | -133*
O=C(NNC(=S)NC1CCCCC1)c1ccc(Cl)s1 | -62*
O=c1oc2c(-c3cccc(F)c3)cc(O)cc2s1 | -79*
O=C1c2ccc3c4c(ccc(c24)C(=O)N1c1cccc(O)c1)C(=O)N(c1cccc(O)c1)C3=O | 68
Clc1ccc(-c2csc(N3CCC(c4ccccc4)C3)n2)cc1 (stereo not drawn) | -226*
O=C(NNC(=S)Nc1ccc(Cl)cc1)c1ccccc1 | -87*
Cc1ccc(CNC(=O)Nc2ccc(C)cc2)cc1 | -75*
O=C(NC1CCCC1)c1ccc([N+](=O)[O-])s1 | -153*
COc1cc(CNCc2ccccn2)ccc1OCc1ccc(Cl)cc1 | -66*
Cc1ccc(C(=O)Nc2cccc3cccnc23)cc1Br | -178*
O=C(Nc1ccccc1Cl)c1cccc(COc2cc(Cl)ccc2Cl)c1 | -120*
Cc1cc(N/N=C/c2ccccc2)nc(N2CCOCC2)n1 | -83*
O=C(/C=C/NCc1cccnc1)c1ccc(-c2ccccc2)cc1 | -81*
Nc1[nH]n(-c2ccccc2)c(=O)c1N=Nc1ccccc1[N+](=O)[O-] | -133*
Cc1ccc(/C=c2/sc3n(c2=O)CCCN=3)o1 | -143*
CCc1ccc(/C=N/NC(=O)c2c[nH]c3ccccc23)s1 | -132*
Brc1ccc(-c2csc(N3CCC(c4ccccc4)C3)n2)cc1 (stereo not drawn) | -86*
O=C(/C(C=Nc1ccc(F)cc1)=C(/O)c1ccco1)C(F)(F)F | -113*
C/C(=N\Nc1ccc([N+](=O)[O-])cc1)c1ccc(N)cc1 | -101*
CC(=O)Nc1ccc(C#Cc2ccc(NC(C)=O)cc2)cc1 | 74
CC(C)CCOc1ccc(C(=O)NCCC(=O)N2CCOCC2)cc1 | -82*
CCCc1cc(C(=O)Nc2cc(C)ccc2O)no1 | -250*
SMILES | aSyn UTR act
Cc1c(C)c2ccc(OCC(=O)c3ccccc3)cc2oc1=O | -80*
CC(=O)c1ccc(NC(=O)COc2ccccc2C(=O)Nc2ccccc2)cc1 | -78*
O=C(Nc1ccc2c(c1)OCO2)C(=O)c1c[nH]c2ccccc12 | -72*
NC(=O)c1c(NC(=O)c2ccccc2)sc2c1CCC2 | -122*
CC1CCN(CCCNC(=O)c2ccc3c(=O)n(CCc4ccccc4)c(=O)[nH]c3c2)CC1 | -74*
O=C(/C=C/c1ccccc1)Nc1cccnc1 | -143*
C=CCNC(=S)NC(=O)c1oc2ccccc2c1C | -155*
O=C(N/N=C/c1ccc(O)cc1O)c1ccc(CN2C(=O)c3cccc4cccc2c34)cc1 | 62
Nc1ccc(OC(=O)Nc2ccc(O)cc2)cc1 | 91
O=C(/C(=C(\[O-])c1ccccc1)[n+]1ccc2ccccc2c1)c1ccccc1 | -72*
COc1ccc2[nH]c(=O)c(CNc3ccccc3C)cc2c1 | -94*
Nc1ccccc1C#Cc1ccc([N+](=O)[O-])cc1 | -262*
COc1ccc2nc(NC(=O)Nc3ccccc3OC)sc2c1 | -89*
O=C(Nc1ccc(Br)cc1)c1ccccc1Br | -200*
Cc1cc(C(=O)Nc2sc3c(c2C#N)CCCC3)no1 | -81*
S=C(NCc1ccccc1)NNc1nc2ccccc2[nH]1 | -74*
Cc1ccc(C(=O)Nc2scc(-c3ccccc3)c2C(=O)O)cc1 | -92*
Cc1cccc(C)c1OCc1cc(C(=O)N2CCC(C3CCCCC3)C2)no1 (stereo not drawn) | -159*
Brc1ccc(Cn2c(-c3cncs3)nc3ccccc32)cc1 | -112*
C/C(Cl)=C/CSc1nn2c(=O)c3ccccc3nc2s1 | -100*
COc1ccc(Cl)cc1C(=O)Nc1ccc2c(c1)OCCO2 | -104*
CCC(=O)Oc1ccc(C(=O)Nc2ccc3c(c2)OCO3)cc1 | -72*
COc1cc(/C=C(\C#N)c2nc3ccccc3[nH]2)cc(OC)c1O | -99*
CCc1ccc(NC(=O)c2cnn(-c3ccccc3)c2C)cc1 | -83*
CC(C(=O)N1CCCCC1)n1sc2ccccc2c1=O (stereo not drawn) | -134*
SMILES | aSyn UTR act
Cc1ccc(C)c2nc3sc(C(=O)N4CCOCC4)c(N)c3cc12 | -129*
O=C(CCCOc1ccccc1)N1CCCc2ccccc21 | -73*
CC1CCCCC12NC(=O)N(CC(=O)NC(=O)Nc1ccc3c(c1)OCCO3)C2=O (stereo not drawn) | -169*
Cc1ccc(CNC(=O)Cc2cccs2)cc1 | -70*
COc1ccc(C2Nc3ccccc3C(=O)N2c2ccccc2)cc1CN1CCOCC1 (stereo not drawn) | -70*
O=C(N/N=C/c1cc([N+](=O)[O-])ccc1O)c1ccc(COc2ccc3c(c2)CCC3)o1 | 87
NC(=O)c1ccccc1NC(=O)c1ccc2ccccc2c1 | -139*
CC(C)(C)c1ccc(CN2C3=NCCCN3c3ccccc32)cc1 | -62*
CCOC(=O)C1CCN(C(=O)/C=C/c2ccc3c(c2)OCO3)CC1 | -74*
Cc1cc(C)c2c(n1)sc1c(=O)n(CC(=O)c3ccccc3)cnc12 | -132*
